# Source: PubChem BioAssay (several laboratories)
# NR5A2 inv ag – LRH-1 (NR5A2) inverse agonists, primary screen, cell-based, luminescence, HEK293T, StAR-luciferase reporter | Nuclear receptor subfamily 5 group A member 2 (Homo sapiens), O00482 | LRH-1 transfected, 24 h | inhibition, % at 3.6 µM | actives 0.13% (n = 360,000) | AID 602396, 2012;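 active means inhibition above the mean inhibition of all tested compounds plus 3 SD, cut at about 73% in these data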;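 further: 0% = DMSO wells and 100% = reporter-only cells lacking LRH-1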
# COUP-TFII inh – NR2F2 transcriptional activity inhibitors, primary screen, cell-based, luciferase reporter, HEK293T, luminescence | inhibition, % at 8.6 µM | HEK293T NGFI-A luciferase reporter | actives 0.7% (n = 370,000) | COUP transcription factor 2 (Homo sapiens), P24468 | AID 686940, 2013;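 active means inhibition above a per-plate cutoff, mean inhibition of test wells between control levels plus 3 SD, cut at about 38% in these data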;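 further: cells cotransfected with COUP-TFII expression vector driving the NGFI-A reporter; 0% = median of COUP-TF2 test wells and 100% = reporter-only cells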
# NCOA3 inh – SRC3 coactivator transcriptional activity inhibitors, primary screen, cell-based, luminescence | inhibition, % at 3.6 µM | Nuclear receptor coactivator 3 (Homo sapiens), Q9Y6Q9 | HEK293 GAL4-SRC3 luciferase reporter | actives 0.17% (n = 360,000);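 active means inhibition above a per-campaign cutoff, the mean of all compounds plus 3 SD, cut at about 60% in these data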;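 further: 0% = DMSO-treated cells and 100% = gossypol-treated cells at 36 µM; higher means less SRC3-driven luciferase light from the GAL4 reporter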
# SRC1 inh – SRC1 coactivator transcriptional activity inhibitors, primary screen, cell-based, luminescence | Nuclear receptor coactivator 1 (Homo sapiens), Q15788 | HEK293 GAL4-SRC1 luciferase reporter | inhibition, % at 3.6 µM | actives 0.12% (n = 360,000) | AID 588354, 2011;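 active means inhibition above the campaign mean plus 3 SD, with each screening campaign given its own cutoff, cut at about 60% in these data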;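 further: 0% = DMSO treated cells and 100% = gossypol at 36 µM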
# Gli-Sufu antag – Gli-Sufu pathway antagonists, primary screen, luciferase luminescence, Sufu-KO-LIGHT cells, uHTS. Sufu-KO-LIGHT fibroblasts, Gli luciferase reporter luminescence. actives 0.74% (n = 340,000). inhibition, % at 5 µM;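 active means inhibition above about 55%, limit read from the data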;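 further: 0% = DMSO-treated cells and 100% = wells with medium but no cells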
# NCOA2 inhibitor – inhibition of GAL4-SRC2 driven luciferase reporter, primary screen, SRC2 inhibitor project, cell-based, luminescence. inhibition, % at 9 µM. actives 0.17% (n = 370,000). HEK293 GAL4-SRC2 luciferase reporter;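 active means inhibition above the mean inhibition of all tested compounds plus 3 SD, set per campaign, cut at about 52% in these data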;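 further: 0% = DMSO treated cells and 100% = cells given Gossypol at 36 µM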
# VP16 Luc counter – Gal4-VP16 luciferase reporter inhibitors, counter-screen for COUP-TFII antagonist project, cell-based, luminescence, HEK293 | shares compounds with COUP-TFII inh | inhibition, % at 8.5 µM | actives 25% (n = 2,500) | AID 687007, 2013; in the data active means inhibition above about 13%
# NR2F2 inh conf – NR2F2 transcriptional activity inhibitors, confirmation, cell-based, luciferase reporter, HEK293, triplicate; inhibition, % at 8.5 µM; AID 687008, 2013; HEK293 NGFI-A luciferase reporter, luminescence; shares compounds with COUP-TFII inh; actives 45% (n = 2,500);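 active means mean inhibition over three repeats above a set limit taken from the earlier primary screen, cut at about 38% in these data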;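 further: 100% = cells given the luciferase reporter alone without the COUP-TF2 vector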
# Active calls of the source: *; i = inactive; . = no result shown. In the library only some 1.3% were active in any assay of this set; here they are far more common.
SMILES,NR5A2 inv ag,COUP-TFII inh,NCOA3 inh,SRC1 inh,Gli-Sufu antag,NCOA2 inhibitor,VP16 Luc counter,NR2F2 inh conf
O=C(c1cc2ccccc2[nH]1)N1CCOCC1,-32,-11,-3,-24,2,-10,.,.
Cc1ccc[n+](CC(=O)/C=C2\N(C)c3ccccc3C2(C)C)c1,38,42*,8,24,12,4,4,28
COc1ccc(CCC(=O)Nc2ccc(C)c(S(=O)(=O)N(C)C)c2)cc1OC,29,41*,17,13,18,21,1,15
COc1cc(/C=N/NC(N)=S)cc(Br)c1OCc1ccccc1F,64,52*,37,10,33,23,24*,51*
O=C1c2ccccc2S(=O)(=O)N1Cc1nc2ccccc2s1,9,42*,19,16,-8,52,-6,29
COc1ccc(-c2csc3ncnc(Nc4ccc(O)cc4)c23)cc1,-7,-20,13,-4,-1,10,.,.
COc1ccc(CCN(Cc2cccs2)S(=O)(=O)c2ccc(F)cc2)cc1OC,.,47*,.,.,.,31,4,14
COc1ccc(NC(=O)c2cc3c(s2)CCC(C)C3)cc1S(=O)(=O)N1CCOCC1 (stereo not drawn),23,60*,22,25,28,13,-16,28
COC(=O)C(CC(C)C)N(Cc1ccc(Br)cc1)S(=O)(=O)CCl (stereo not drawn),.,3,.,.,.,2,.,.
O=C(O)COc1ccc(/C=N/NC(=O)C(O)(c2ccccc2)c2ccccc2)cc1,-5,5,-18,12,24,-18,.,.
CCOc1ccc(S(=O)(=O)N(C)c2ccc(OCC(=O)NCc3cccnc3)cc2)cc1,-3,-1,-7,-1,-13,-2,.,.
O=C(N1CCC(C(O)(c2ccccc2)c2ccccc2)CC1)n1ncc(C(O)(c2ccccc2)c2ccccc2)n1,.,44*,.,.,.,.,0,11
CCN(c1cccc(C)c1)S(=O)(=O)c1ccc2c(c1)CCN2C(C)=O,5,9,11,8,5,1,.,.
O=C(NCCN1CCC(Cc2ccccc2)CC1)C1CCCN(S(=O)(=O)c2cccs2)C1 (stereo not drawn),.,47*,.,.,.,13,-1,6
Cc1ccc(-n2c(SCC(=O)Nc3ccc(S(=O)(=O)Nc4cc(C)nc(C)n4)cc3)nnc2-c2ccncc2)cc1,.,-2,.,.,.,-20,.,.
Cc1ccc(-c2cnc(-c3ccncc3)o2)cc1,-78,-49,-72,-71,-74,-18,.,.
Cc1cc(C(=O)N/N=C2\CCCc3ccccc32)c(C)o1,-88,-28,-30,-38,-33,-34,.,.
CCCCCc1cc(O)c2c(C)cc(=O)oc2c1,3,41*,18,-2,11,7,-20,-3
S=C(NCc1ccccn1)Nc1cccc(Cl)c1,-17,-6,-16,-13,-12,-38,.,.
C=CC(=O)N1C/C(=C/c2ccc(F)cc2)C(=O)/C(=C\c2ccc(F)cc2)C1,60,106*,-201,i,12,96*,86*,104*
O=C(c1ccco1)N1CCN(c2ncnc3c2[nH]c2ccc(Br)cc23)CC1,8,10,-27,0,-6,-5,.,.
